The results in this text go back to PubChem BioAssay (NCATS).

Results filed as inconclusive are left out. Where a call stands in place of a potency, no number is given. Calls of active or inactive are those of the source. Calls follow the shape of the dose curve; as a rule, active = well fitted curve in the direction sought with a large enough effect; inconclusive = small, poorly fitted or top-dose-only effect, or another doubt; inactive = no such curve, though single readings can be large; an effect the other way counts as inactive or inconclusive.

Chain of Calcium and integrin-binding protein 1 (Homo sapiens) (Q99828 whole entry, looked up): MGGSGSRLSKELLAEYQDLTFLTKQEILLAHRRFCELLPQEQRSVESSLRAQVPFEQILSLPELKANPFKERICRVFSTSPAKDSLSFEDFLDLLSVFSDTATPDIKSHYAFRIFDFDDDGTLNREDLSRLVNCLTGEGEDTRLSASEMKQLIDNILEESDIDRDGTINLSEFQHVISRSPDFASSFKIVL

System in one assay: not listed separately
In words: Primary qHTS for inhibitors of La Crosse Virus (LACV) - induced cell death in SH-SY5Y cells (AID 1508616).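 Also: top concentration of the series differs between compounds; higher means more rescue of cells from virus-induced death.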 The note with it: SH-SY5Y LACV cytopathicity rescue, ATP luminescence, 6 d; series mostly up to 4.29 µM. The essentials: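 Readout was luminescence from ATPLite 1step added after a 6-day LACV infection (0.01 MOI) of SH-SY5Y cells that had received pin-transferred compound 24 hr after seeding.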
With `N#CC1(c2ccc(F)cc2)CCC(=O)CC1`, the molecule was classed as inactive.

For `Nc1cc(C(F)(F)F)ccc1S`, the call was inactive.

Regarding `CO/N=C(\C(=O)O)c1csc(NC(=O)CCl)n1`, the molecule was called inactive.

As to `O=C1NC(c2ccccc2)(c2ccccc2)C(=O)N1COP(=O)(O)O`, the molecule was called inactive.

On to `O=C(O)Cn1c(=O)n(Cc2ccc(Br)cc2F)c(=O)c2ccc(Cl)cc21`, for which the call was inactive.

For the molecule `CCCC(=O)c1cc(O)c(O)cc1O`, the molecule was called inactive.

With `CCCCCCCCCCCCCCCCCCN(C)C`, the result was inactive.

Consider `O=C1Cc2cc(Cl)ccc2N1`, for which the result was inactive.

Consider `CCc1cc(S(=O)(=O)O)c2cc(C(C)C)cccc1-2`, for which the molecule was called inactive.

Consider `NS(=O)(=O)c1cc2c(cc1Cl)CN(C1CCCCC1)C2=O`, for which the result was inactive.

On to `Cc1ccc(/C=N/n2c(-c3ccccc3)csc2=S)cc1`, for which the molecule was called inactive.

A further assay concerns the target Calcium and integrin-binding protein 1 (Homo sapiens) (UniProt Q99828). As to the kind of experiment: Primary qHTS for Identification of Calcium Integrin Binding Protein 1 (CIB1) Competitor (AID 1508620). Also: potency is read from the fitted curve at half-maximal effect. To be noted: CIB1-GST / FITC-alphaIIb peptide fluorescence polarization; series mostly up to 114 µM. The essentials:
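CIB1-GST (1 uM final) and compound incubated 15 min at room temperature before adding FITC-alphaIIb peptide tracer (100 nM final). Competition for binding read by fluorescence polarization (ex 480, em 540) after another 15 min at room temperature.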
On the technique in general: Quantitative high-throughput screening tests each substance at several concentrations.
Regarding `OC1(c2ccccc2)CCNCC1`, the Potency entry is “inactive”.

For `CCCCC(O)/C=C(C)/C=C/C=C/C(=O)N1CCCC1=O` (stereo not given), the Potency result was “inactive”.

As for `CCS(=O)(=O)c1ccc(OC)c(C(=O)OC)c1`, the Potency entry is “inactive”.

Consider `N#CC1(c2ccc(F)cc2)CCC(=O)CC1`, for which the Potency entry was “inactive”.

Regarding `CN1CCC(Nc2ncc3ncnc(Nc4ccc(F)c(Cl)c4)c3n2)CC1`, the Potency result is “inactive”.

For `Nc1cc(C(F)(F)F)ccc1S`, the Potency is 28.2 µM (active).

On to `CO/N=C(\C(=O)O)c1csc(NC(=O)CCl)n1`, for which the Potency result is “inactive”.

Take `CC(=O)N1CCN(c2ccc(O)cc2)CC1`: the Potency entry was “inactive”.

For the molecule `CO[C@@H]1[C@@H](OC)[C@H](C)[C@@](O)(CC(=O)O)O[C@H]1[C@H](C)[C@H]1O[C@@]2(CC[C@@](C)([C@H]3CC[C@@](C)([C@@H]4O[C@@H]([C@H]5O[C@](C)(O)[C@H](C)C[C@@H]5C)C[C@@H]4OC4C[C@H](OC)[C@@H](OC)[C@H](C)O4)O3)O2)C[C@H](O)[C@H]1C` (stereo not given in full), the Potency entry is “inactive”.
